Screening data deposited in PubChem BioAssay by several laboratories.
SKN-1 block: blocks SKN-1 activity in C. elegans; C. elegans VP596 Pgst-4::GFP/RFP ratio, acrylamide-induced, 24 h; inhibition, % at 21.8 µM; 360,000 tested, 0.49% active; AID 624304;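 active = interference check ratio from 0.5 to 1.5 plus GFP to RFP signal ratio inhibition reaching or exceeding a fixed threshold, cut at about 30% in these data, passing the limit was not always enough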
MEKK2 mut-MEK5: signal of MEK5 binding to mutant human MEKK2 PB1 domain | bead flow cytometry, Alexa488-MEK5 binding to MEKK2 mutant | percent response, % at 10 µM | 290,000 tested, 0.35% active; in the data active = percent response above about 24%, passing the limit was not always enough
MEKK2 WT-MEK5: raises or lowers MEK5 binding to wildtype human MEKK2 PB1 domain. binding response (% of control), % at 10 µM. 290,000 tested, 1.1% active. Q9Y2U5. bead flow cytometry, Alexa488-MEK5 binding to MEKK2 WT; actives lie on both sides; in the data active = binding response below about 67% or above about 130%
MEKK3 PB1 HTS: modulators (inhibitors or enhancers) of MEK5 binding to human MEKK3 PB1 domain | Q99759 | bead-based flow cytometry, Alexa488-MEK5 binding to MEKK3; actives lie on both sides; 0 = blocked by unlabeled MEK5, 100 = vehicle | binding response (% of control), % at 10 µM | 290,000 tested, 1.4% active | AID 1529;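 active = binding response more than 3 SD above or below the average of its plate-row segment, actives on both sides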;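 note: Alexa488 bead fluorescence after subtracting the streptavidin-only scavenger bead signal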
Target sequence (Q99759 whole entry, looked up, the tested form may be a part): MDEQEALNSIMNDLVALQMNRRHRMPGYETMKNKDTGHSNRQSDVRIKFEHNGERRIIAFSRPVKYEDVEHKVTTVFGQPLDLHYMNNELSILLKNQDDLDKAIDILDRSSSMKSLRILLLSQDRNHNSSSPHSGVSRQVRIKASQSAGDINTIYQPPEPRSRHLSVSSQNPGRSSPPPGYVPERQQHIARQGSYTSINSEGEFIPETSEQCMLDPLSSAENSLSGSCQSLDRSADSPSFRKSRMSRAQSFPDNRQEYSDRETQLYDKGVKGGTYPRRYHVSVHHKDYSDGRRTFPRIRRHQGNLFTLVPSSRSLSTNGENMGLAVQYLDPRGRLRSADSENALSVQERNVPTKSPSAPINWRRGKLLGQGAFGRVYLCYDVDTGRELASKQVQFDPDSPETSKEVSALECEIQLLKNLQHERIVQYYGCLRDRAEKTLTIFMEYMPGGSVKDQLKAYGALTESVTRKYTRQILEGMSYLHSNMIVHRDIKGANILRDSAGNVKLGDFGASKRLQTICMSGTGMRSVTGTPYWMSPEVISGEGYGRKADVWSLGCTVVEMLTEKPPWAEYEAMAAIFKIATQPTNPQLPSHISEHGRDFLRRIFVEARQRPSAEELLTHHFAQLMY
CendR NRP1 mod: NRP-1/CendR interaction modulation; O14786; 360,000 tested, 0.85% active; inhibition, % at 25 µM; AID 602438; FAM-RPARPAR peptide binding to NRP-1, fluorescence polarization;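 active = inhibition or corrected inhibition above about 18%, plus a signal ratio from 0.5 to 1.5, limit read from the data, passing the limit was not always enough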
MEKK2wt confirm: raises or lowers MEK5 binding to wildtype human MEKK2, retest | shares compounds with MEKK3 PB1 HTS | binding response (% of control), % at 10 µM | bead flow cytometry, Alexa488-MEK5 binding to MEKK2 WT; actives lie on both sides | 5,900 tested, 2.4% active; in the data active = binding response below about 16% or above about 210%; inactive = in between
MEKK2mut confirm: signal of MEK5 binding to mutant human MEKK2, retest | bead flow cytometry, Alexa488-MEK5 binding to MEKK2 mutant | shares compounds with MEKK3 PB1 HTS | percent response, % at 10 µM | AID 1893 | 5,900 tested, 2% active; in the data active = percent response mostly above about 71%, no sharp cut-off; inactive = mostly below about 38%;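 note: higher means compound restores mutant binding toward wildtype level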
MEKK3 confirm: MEKK3-MEK5 PB1 inhibition, single concentration confirmation. shares compounds with MEKK3 PB1 HTS. bead flow cytometry, Alexa488-MEK5 binding to MEKK3; hits give low values. 5,900 tested, 1.8% active. binding response (% of control), % at 10 µM;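 active = binding response below 72% of control, or above a set upper limit, though filed actives all read lower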;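 note: lower values mean stronger disruption of MEK5 binding to MEKK3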
Each line names hits and unclear results; the compound was inactive in the other large screens (follow-up assays come after a bar, where shown); [ ] = another dose, or the depositor's remark. Hits are enriched below; roughly 3.2% of the tested compounds scored in any of these assays.

COc1cc(/C=N/NC(=O)C2c3ccccc3Oc3ccccc32)ccc1O	MEKK3 PB1 HTS 122 | MEKK2wt confirm inactive | MEKK2mut confirm inactive | MEKK3 confirm inactive
CC12CCC(C(=O)N(CC(O)CN3CCCCCC3)C1=O)C2(C)C (stereo not drawn)	MEKK3 PB1 HTS 145 | MEKK2wt confirm inactive | MEKK2mut confirm inactive | MEKK3 confirm inactive
CCC(c1nnnn1C1CCCC1)N1CCN(Cc2ccccc2)CC1 (stereo not drawn)	none
CCCCN(CC)CCNC(=O)c1cc2c(-c3ccccc3F)nn(C)c2s1	none
Nc1o[nH]c(=O)c1C1CCCCC1	none (no result: MEKK2 mut-MEK5, MEKK2 WT-MEK5, MEKK3 PB1 HTS)
Cc1ccc(N(C(=O)c2ccc3c(c2)OCO3)C2C=CS(=O)(=O)C2)cc1C (stereo not drawn)	none
CC(C)(C)C(=O)N1CCN(C(=O)c2ccco2)CC1	none
C[C@@H](CN1C2=NC[C@H](Cc3ccccc3)N2C[C@H]1Cc1ccc(O)cc1)NC(=O)CCC1CCCCC1	MEKK2 WT-MEK5 146 | MEKK2wt confirm inactive | MEKK2mut confirm inactive | MEKK3 confirm inactive
CC(C)(C)C(=O)Nc1ccc2oc(-c3cc(F)c(F)cc3Cl)nc2c1	MEKK2 WT-MEK5 1.0[inhibitor], MEKK3 PB1 HTS 1.0[inhibitor] | MEKK2wt confirm inactive | MEKK2mut confirm inactive | MEKK3 confirm inactive
COC(=O)CCCC1=CC2=C(c3ccccc3)C(=O)C(C)(OC(=O)C3CCCC3)C(=O)C2=CN1C1CC1 (stereo not drawn)	MEKK2 WT-MEK5 155 | MEKK2wt confirm inactive | MEKK2mut confirm inactive | MEKK3 confirm inactive
CSCCC(NC(=O)c1ccco1)C(=O)NCc1ccc2c(c1)OCO2 (stereo not drawn)	none (no result: MEKK2 mut-MEK5, MEKK2 WT-MEK5, MEKK3 PB1 HTS)
CSc1nnc2ccc(-c3ccccn3)nn12	MEKK3 PB1 HTS 64[inhibitor] | MEKK2wt confirm inactive | MEKK2mut confirm inactive | MEKK3 confirm inactive
O=C(NCCc1ccccc1)C1CCC(=O)N1CCc1ccccc1 (stereo not drawn)	none
COc1ccc(N2CCN(C(=O)c3cc4c(s3)-c3ccccc3S(=O)(=O)C4)CC2)cc1	MEKK2 WT-MEK5 -10[inhibitor] | MEKK2wt confirm inactive | MEKK2mut confirm inactive | MEKK3 confirm inactive
Cn1ccc2c(N3CCCCCCC3)cc3c(c21)C1CCC3O1 (stereo not drawn)	none (no result: MEKK2 mut-MEK5, MEKK2 WT-MEK5, MEKK3 PB1 HTS)
CCOC(=O)Cn1cc(C(=O)C2CC2)c2ccccc21	MEKK2 WT-MEK5 2.0[inhibitor], MEKK3 PB1 HTS 2.0[inhibitor] | MEKK2wt confirm inactive | MEKK2mut confirm inactive | MEKK3 confirm inactive
O=C1/C(=C/c2ccncc2)SC(=S)N1N1CCOCC1	MEKK2 WT-MEK5 37[inhibitor], MEKK3 PB1 HTS 42[inhibitor] | MEKK2wt confirm inactive | MEKK2mut confirm inactive | MEKK3 confirm inactive
COc1cccc(NC(=O)CN(c2cccc(OC)c2)S(C)(=O)=O)c1	none
CC(=O)Nc1cccc(Oc2nc(NCCN(C)C)nc3ccsc23)c1	none (no result: MEKK2 mut-MEK5, MEKK2 WT-MEK5, MEKK3 PB1 HTS)
O=C(O)c1ccccc1/C=N/N1CCN(C2c3ccccc3-c3ccccc32)CC1	MEKK3 PB1 HTS 71[inhibitor] | MEKK2wt confirm inactive | MEKK2mut confirm inactive | MEKK3 confirm inactive
O=C(/C=C/c1ccco1)Nc1nc(-c2ccccn2)cs1	none
O=[N+]([O-])c1ccc(-c2nc(Nc3cccc(O)c3)c3ccccc3n2)cc1	MEKK2 WT-MEK5 146 | MEKK2wt confirm inactive | MEKK2mut confirm inactive | MEKK3 confirm inactive
COC(=O)C1=C(C)NC(C)=C(C(=O)O[C@@H]2CCCN(Cc3ccccc3)C2)[C@@H]1c1cccc([N+](=O)[O-])c1	MEKK2 WT-MEK5 145 | MEKK2wt confirm inactive | MEKK2mut confirm inactive | MEKK3 confirm inactive
CC1CCCC(C)N1CCCNC(=O)c1csc2c1CCCCC2 (stereo not drawn)	none
CN1CCN(c2ccc(NC(=O)c3ccc(-c4ccc(Br)cc4)o3)cc2)CC1	MEKK2 WT-MEK5 168 | MEKK2wt confirm inactive | MEKK2mut confirm inactive | MEKK3 confirm inactive
Cc1sc2ncnc(Sc3nnnn3-c3ccccc3)c2c1C	MEKK3 PB1 HTS 78[inhibitor] | MEKK2wt confirm inactive | MEKK2mut confirm inactive | MEKK3 confirm inactive
COc1cc(/C=C2\SC(=S)N(N3CCOCC3)C2=O)ccc1O	none
CSc1cccc(NC(=O)/C=C/c2ccc(Cl)cc2)c1	MEKK2 WT-MEK5 146 | MEKK2wt confirm inactive | MEKK2mut confirm inactive | MEKK3 confirm inactive
Cc1cc(C)c2c(=O)n3c(nc2c1)C(C)NC(=O)c1cccnc1-3 (stereo not drawn)	none (no result: MEKK2 mut-MEK5, MEKK2 WT-MEK5, MEKK3 PB1 HTS)
COc1ccc(C(=O)N2CCC(C(=O)Nc3ccc4c(c3)OCO4)CC2)cc1	none
O=C(NCC1CCCO1)c1csc2c1CCCCC2 (stereo not drawn)	MEKK2 WT-MEK5 -4.0[inhibitor], MEKK3 PB1 HTS 0.0[inhibitor] | MEKK2wt confirm inactive | MEKK2mut confirm inactive | MEKK3 confirm inactive
O=C(Nc1ccc(Cl)cc1)NC1CCCCC1	MEKK2 WT-MEK5 -1.0[inhibitor], MEKK3 PB1 HTS 1.0[inhibitor] | MEKK2wt confirm inactive | MEKK2mut confirm inactive | MEKK3 confirm inactive
CCC(C)(C(=O)NC1CCCC1)N(C(C)=O)c1ccc(C)cc1 (stereo not drawn)	MEKK2 WT-MEK5 2.0[inhibitor], MEKK3 PB1 HTS 2.0[inhibitor] | MEKK2wt confirm inactive | MEKK2mut confirm inactive | MEKK3 confirm inactive
COc1ccccc1CNC(=S)Nc1ccc2nc(N3CCN(C)CC3)cc(C)c2c1	MEKK2 WT-MEK5 138 | MEKK2wt confirm inactive | MEKK2mut confirm inactive | MEKK3 confirm inactive
O=C(Nc1ccccc1)N1CCCC(c2nc(-c3ccc(F)cc3)no2)C1 (stereo not drawn)	none
C/C(=N\NC(=O)COc1cccc2ccccc12)c1cccs1	none
CN(C)S(=O)(=O)c1ccc(-c2csc(N/N=C/c3ccco3)n2)cc1	none
N#CC(C#N)=CC1=C2OC(c3ccccc3)=CC(c3ccccc3)=C2CCC1	MEKK2 WT-MEK5 72[inhibitor], MEKK3 PB1 HTS 74[inhibitor] | MEKK2wt confirm inactive | MEKK2mut confirm inactive | MEKK3 confirm inactive
COC(=O)c1c(NC(=O)CN2CCN(C(=O)c3ccco3)CC2)c2c(C)cccc2n1C	MEKK3 PB1 HTS 122 | MEKK2wt confirm inactive | MEKK2mut confirm inactive | MEKK3 confirm inactive
Cc1nnc(Nc2ccccc2)n(N)c1=O	MEKK2 WT-MEK5 -1.0[inhibitor], MEKK3 PB1 HTS 0.0[inhibitor] | MEKK2wt confirm inactive | MEKK2mut confirm inactive | MEKK3 confirm inactive
Cc1ccc(C)c(N2CCN(C(=O)c3cc(S(=O)(=O)N4CCCC4)cn3C)CC2)c1	MEKK2 WT-MEK5 0.0[inhibitor], MEKK3 PB1 HTS 2.0[inhibitor] | MEKK2wt confirm inactive | MEKK2mut confirm inactive | MEKK3 confirm inactive
